Only some compounds are listed: those with a hit (about 0.36% of all), similar ones and a draw of the others.
RGS4 inhibitor: blocks human RGS4-accelerated GTP hydrolysis | 390,000 compounds, 0.039% hits | Potency, µM (highest dose often 114 µM), without a hit: at the highest dose activity change, negative = inhibition, most hits filed as inhibitors | AID 504845 | Transcreener GDP fluorescence polarization, RGS4-accelerated GTP hydrolysis; also: potency is read from the fitted curve at half-maximal effect; % is scaled to controls: 0 for no effect and ±100 for the full control effect; nearly all actives have a fitted effect of over 75% in size
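MLSMR compounds (23 nl, pin-transferred) preincubated 10 min at room temperature with a 500nM (2x) first reagent, then RGS4 at 900nM (2x) plus Transcreener GDP mix added; fluorescence polarization (620/688 nm) read before and after 90 min at 30 °C.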
MmCpn inh: inhibitors of Methanococcus maripaludis chaperonin TRiC (MmCpn); Potency, µM (highest dose often 76.9 µM), for the others: at the highest dose activity, negative = inhibition, most hits filed as inhibitors; 330,000 compounds, 0.031% hits; AID 504842; purified Mm-Cpn ATPase, ADP Transcreener TR-FRET; also: potency is read from the fitted curve at half-maximal effect; % is scaled to controls: 0 for no effect and ±100 for the full control effect; nearly all actives have a fitted effect of over 80% in size
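Eu-cryptate anti-ADP/ADP-d2 competition gives a ratio inversely related to ADP. Enzyme at 25 nM was pre-exposed to compound for 10 min, then given 10 uM ATP for 30 min, 37°C throughout.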
CCT chaperon mod: modulators of cytosolic chaperonin (CCT/TRiC) activity; purified chaperonin ATPase assay, HTRF ADP detection, 30 min; activity change, % (no concentration beside the values), hits read low; 360,000 compounds, 0.3% hits; AID 651819; in the data active = activity change below about -30%; also: % is scaled to controls: 0 for no effect and ±100 for the full control effect
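Enzyme 40 or 20 nM (batch-dependent) in Tris pH 7.4/KCl/MgCl2/DTT; cpd 76 uM single point; ATP 10 uM; 30 min 37 °C; Transcreener ADP HTRF detection, 30 min RT; ratio 665/615.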
PTHR1 ag: activates the human parathyroid hormone receptor PTHR1. Q03431. HEK293 GP2 PTHR1 cells, GloSensor cAMP luminescence, 1 h. Potency, µM (doses to about 115 µM), for inactives: at the top dose activation, hits mostly activators. 410,000 compounds, 0.075% hits. AID 743266; also: potency is read from the fitted curve at half-maximal effect; nearly all actives have a fitted effect of over 55% in size
Target sequence (Q03431 whole entry, looked up): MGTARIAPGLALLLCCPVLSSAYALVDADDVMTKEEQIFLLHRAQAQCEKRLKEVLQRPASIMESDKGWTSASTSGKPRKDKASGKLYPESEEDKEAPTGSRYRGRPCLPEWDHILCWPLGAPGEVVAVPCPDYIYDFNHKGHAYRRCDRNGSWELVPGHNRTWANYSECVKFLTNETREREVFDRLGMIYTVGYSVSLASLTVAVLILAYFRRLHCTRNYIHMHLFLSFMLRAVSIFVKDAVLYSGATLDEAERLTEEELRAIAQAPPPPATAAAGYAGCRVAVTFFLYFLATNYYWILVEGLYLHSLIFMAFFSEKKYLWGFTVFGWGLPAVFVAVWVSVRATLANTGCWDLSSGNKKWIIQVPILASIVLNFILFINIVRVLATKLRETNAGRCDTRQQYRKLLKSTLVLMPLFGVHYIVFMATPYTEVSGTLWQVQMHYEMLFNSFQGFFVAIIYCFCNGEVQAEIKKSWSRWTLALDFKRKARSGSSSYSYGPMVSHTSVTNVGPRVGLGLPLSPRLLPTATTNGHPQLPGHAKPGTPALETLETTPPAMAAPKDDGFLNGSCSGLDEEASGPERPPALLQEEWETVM
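HEK-293-derived GP2 cells expressing PTHR1 and a GloSensor cAMP reporter, 3,000/well, plated overnight, given luciferin plus IBMX (each 0.5 mM as added) for 1 h at 37 °C, then compound for 1 h at 37 °C. Luminescence was read after 15 min at room temperature.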
ERG-DNA inh: inhibitors of human ERG Ets domain-DNA interaction; 370,000 compounds, 0.028% hits; Potency, µM (highest dose often 76.9 µM), for inactives: at the highest dose FP activity, negative = inhibition, usual class: inhibitors; P11308; fluorescence polarization, His-ERG Ets domain / labelled DNA; AID 624246; active = well fitted inhibition curve with a large enough effect in the polarisation, with a control signal flat; the % refers to the polarisation;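 also: polarization taken with two DNA probes labelled with fluorescein and Texas red; potency is read from the fitted curve at half-maximal effect; % of control where 0% means no effect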
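His-tagged ERG Ets domain (1 uM in the protein solution; 300mM KCl, 50mM Tris-HCl, 1mM EDTA, 1mM DTT, pH 7.5) received compound, then a probe mix of 5 nM fluorescein-DNA and 100nM Texas-615-DNA. Fluorescence polarization was read for both dyes.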
* hit, by the source's call; i = inactive; ? = inconclusive; nt = no result given; ! = a repeat was not active; [ ] = remark or other dose. Unless noted, calls follow the shape of the dose curve; as a rule, active = well fitted curve in the direction sought with a large enough effect; inconclusive = small, poorly fitted or top-dose-only effect, or another doubt; inactive = no such curve, though single readings can be large; an effect the other way counts as inactive or inconclusive.

SMILES | RGS4 inhibitor | MmCpn inh | CCT chaperon mod | PTHR1 ag | ERG-DNA inh
Clc1ccc(OCC#CCN2CCCC2)cc1 | -6.8% | -0.6% | -34.2* | i | 9.0%
O=C(O)c1ccc2c(c1)C1C(Cl)C(Sc3ccccc3[N+](=O)[O-])CC1C(c1cccc([N+](=O)[O-])c1)N2 (stereo unspecified) | ? | -1.4% | -0.5 | -30.8% | 3.8%
CN(C)C1C(=O)C(C(N)=O)=C(O)[C@@]2(O)C(=O)C3=C(O)c4c(O)cccc4[C@@](C)(O)C3[C@H](O)C12 (stereo partly specified) | 129.3%[56.9 µM] | nt | nt | nt | nt
CN(C)c1ccc(C=C(C#N)C#N)cc1 | 2.3% | -0.6% | -2.0 | i | 0.0%
Cc1ccc(CCN2CC(C(=O)N3CCC4(CC3)OCCO4)CC2=O)cc1 (stereo unspecified) | -3.0% | 2.0% | -64.4* | -7.8%[57.5 µM] | -5.2%
CCCN1CCc2cc(O)cc3c2[C@H]1Cc1ccc(O)c(O)c1-3 | 0.532µM*! | nt | -0.7 | -25.3% | -7.1%
COc1cccc(-n2c(/C=C/c3cccc(C)c3)nc3ccccc3c2=O)c1 | 14.3% | nt | nt | -24.5% | 28.2µM*
O=[N+]([O-])c1ccc(NCc2ccccc2)c2nonc12 | -0.3% | 0.6% | -4.1 | -13.9% | 6.31µM*
Cc1cc2c(C(C)C)c(O)c(O)c(C=O)c2c(O)c1-c1c(C)cc2c(C(C)C)c(O)c(O)c(C=O)c2c1O | 4.22µM* | 1.7% | nt | nt | nt
CC(=O)OC1CCC2(C)C(CCC3C2CC(=O)C2(C)C3CC(N3CC3)C2C(C)=O)C1 (stereo unspecified) | -15.3% | nt | -4.7 | 50.1µM* | nt
CC(C)C[C@H](NC(=O)[C@H](Cc1ccccc1)NC(=O)CNC(=O)[C@@H](NC(=O)[C@@H](N)Cc1ccc(O)cc1)[C@H](C)O)C(=O)N[C@H](C(=O)O)[C@H](C)O | i | nt | nt | nt | nt
C#CCN1C(C)=C(C(=O)CCO)[C@@H](c2cccc(-n3oo3)c2)C(C(=O)OC)=C1C | i | nt | nt | nt | nt
C[C@]1(C(=O)O)CCC[C@]2(C)c3cc(O)ccc3CC[C@@H]12 | 1.06µM* | nt | nt | nt | nt
C=C1[C@@H](OC(C)=O)[C@]23C[C@@H]1[C@@H](OC(C)=O)CC2[C@]12C4C[C@H]3[C@H]1N(CC)C[C@]4(C)CC[C@@H]2O (stereo partly specified) | 12.7% | nt | -67.8* | 4.5% | -5.6%
CN(CC(=O)N[C@H](CO)Cc1ccccc1)C(=O)[C@H](CCS(C)=O)NC(=O)[C@@H](N)Cc1ccc(O)cc1 (stereo partly specified) | i | nt | nt | nt | nt
